Only some compounds are listed: those with a hit (about 11% of all), similar ones and a draw of the others.
Sm TGR block = blocks Schistosoma mansoni thioredoxin glutathione reductase | Potency, µM (doses to about 114 µM), most hits filed as inhibitors | hit rate 3% among 360,000 | Q962Y6 | purified TGR, DTNB reduction, TNB absorbance 405 nm; further: nearly all actives have a fitted effect of over 60% in size
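TGR 20 nM + NADPH 100 uM (dispensed conc.), cpd preinc 15 min RT; start with NADPH (500 uM addition) then DTNB (15 mM addition). Kinetic TNB absorbance, 405 nm filter. Four-parameter Hill fit across titration.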
Pf growth 96h = P. falciparum growth inhibition at 96 hour, primary screen for plastid delayed-death inhibitors; hit rate 6.9% among 320,000; P. falciparum luciferase reporter growth, 96 h; Potency, µM (series often up to 28.7 µM), hits mostly inhibitors
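Delayed-death screen, second-generation endpoint: infected erythrocytes, 2% hematocrit, 0.05% parasitemia final; 96 hours at 37 C, 5% CO2; luciferase detection reagent; luminescence decrease equals reduced growth.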
Pf growth 48h = P. falciparum growth inhibition at 48 hours (one generation); hit rate 5.9% among 310,000; Potency, µM (titrated, usually from 28.7 µM), most hits filed as inhibitors; P. falciparum luciferase growth in erythrocytes, 48 h
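Luciferase-expressing parasites in RBCs, 2% Hct / 0.1% parasitemia final; RPMI 1640 + 0.5% Albumax; 37 C, 5% CO2, one generation; luminescence read-out, lower signal = inhibition.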
NS1 inh = blocks influenza NS1 protein function; Potency, µM (series often up to 46.1 µM); hit rate 0.4% among 270,000; AID 2326; calls by dose curve; further: actives are rising curves; nearly all actives have a fitted effect of over 50% in size
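Growth recovery, yeast-based: influenza A NS1 expressed in S. cerevisiae causes slow growth, and suppressors are detected by OD600. The parent strain without NS1 is used as positive control.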
AMA1-RON2 inh = inhibitors of Plasmodium falciparum AMA1-RON2 interaction; AlphaScreen AMA1-biotinylated RON2 peptide binding; Potency, µM (highest dose often 58.2 µM), actives largely listed as inhibitors; hit rate 0.2% among 360,000; AID 720542; further: nearly all actives have a fitted effect of over 45% in size
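AMA1 (3D7) with his tag at 25 nM final met compounds first, then biotinylated RON2 peptide at 25 nM; detection used donor plus acceptor beads, 10 µg/mL apiece, read by AlphaScreen after 30 min at room temperature.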
Large screens that a line does not name were inactive; ! = not confirmed by another sample. Unless noted, the call rests on the fitted dose curve; in most records, active means well fitted curve in the direction sought with a large enough effect; inconclusive means small, poorly fitted or top-dose-only effect, or another doubt; inactive means no such curve, though single readings can be large; an effect the other way counts as inactive or inconclusive.

O=C1CC(Nc2ccc(N3CCOCC3)cc2)C(=O)N1Cc1ccccc1 (centres undefined)	Sm TGR block 20µM, Pf growth 96h inconclusive
CCN1C(=O)[C@H]2[C@@H](c3ccc(-c4cccc(Cl)c4)cc3)N[C@@](Cc3ccccc3)(C(=O)OC)[C@H]2C1=O	Sm TGR block inconclusive, Pf growth 96h 4.7µM, Pf growth 48h 4.7µM (no result: NS1 inh)
CCOC(=O)c1c(-c2ccccc2)csc1NC(=O)c1nc(SCC)ncc1Cl	none (no result: Pf growth 96h, Pf growth 48h, NS1 inh, AMA1-RON2 inh)
COc1ccc(CCNc2oc(-c3ccccc3OC)nc2C#N)cc1OC	Pf growth 96h inconclusive, Pf growth 48h inconclusive
COc1ccc(C2(CNC(=O)/C=C\c3ccco3)CCCC2)cc1OC	Sm TGR block 3.2µM, Pf growth 96h inconclusive, Pf growth 48h 12µM
Cc1ccc(S(=O)(=O)N[C@@H](CCCCN)C(=O)CCl)cc1	Pf growth 96h 12µM, Pf growth 48h inconclusive (no result: Sm TGR block)
CC(C)(C)c1ccc(C(=O)Nc2ccc(NC(=O)c3ccc(Cl)c(Cl)c3)cc2)cc1	none (no result: Pf growth 96h, Pf growth 48h, NS1 inh, AMA1-RON2 inh)
Cc1cc(OC(=O)c2ccc(Cl)cc2Cl)nc(C)n1	Sm TGR block 56µM
COc1ccc(/C=C(/NC(=O)c2ccc(OC)cc2)C(=O)NCCc2c[nH]c3ccccc23)cc1	Pf growth 96h inconclusive, Pf growth 48h inconclusive, NS1 inh inconclusive
Cc1cccc(NS(=O)(=O)c2cccc(C(=O)NCc3ccccc3CN3CCOCC3)c2)c1	Pf growth 96h inconclusive, Pf growth 48h inconclusive (no result: NS1 inh)
Cc1noc(C)c1COc1ccc(C(=O)NCC(c2c(F)cccc2Cl)N(C)C)cc1 (centres undefined)	Pf growth 96h 9.3µM, Pf growth 48h inconclusive (no result: NS1 inh)
CNC(=O)c1ccc(NC(=O)C2CCN(c3ncnc4sc(C)c(C)c34)CC2)cc1	Pf growth 96h inconclusive, Pf growth 48h inconclusive
COc1ccccc1Nc1nc(-c2sc(NC(=O)c3ccco3)nc2C)cs1	Pf growth 96h 9.28µM, Pf growth 48h 11.7µM
CC1(C)CC(=O)C2=C(C1)NC(Nc1nc3ccccc3o1)=NC21CCCCC1	Pf growth 96h 9.3µM, Pf growth 48h inconclusive
Cc1ccc(C(=O)OCC(=O)NC2CCCCC2)cc1S(=O)(=O)N1CCCCC1	Pf growth 96h inconclusive, Pf growth 48h inconclusive (no result: NS1 inh)
CCOC(=O)C1CCN(CC(=O)c2c(C)[nH]c3cc(C)ccc23)CC1	none
COc1cccc(NC(c2nnc(-c3ccccc3)o2)c2ccc(F)cc2Cl)c1 (centres undefined)	none (no result: Pf growth 96h, Pf growth 48h, NS1 inh, AMA1-RON2 inh)
COc1ccc(CNS(=O)(=O)c2ccc3c(c2)NC(=O)C(C)S3)cc1 (centres undefined)	Pf growth 96h inconclusive
CCOCCCn1c(=S)[nH]c2cc(C(=O)NCCCN(CC)CC)ccc2c1=O	Pf growth 96h inconclusive (no result: NS1 inh)
CC(C)CC(C(=O)O)C(C)CC(=O)Nc1ccn(-c2ccccc2)n1 (centres undefined)	none
COc1cc(/C=C(\NC(C)=O)C(=O)Nc2cccc(O)c2)ccc1OC(C)=O	Sm TGR block 50µM, Pf growth 96h inconclusive
CCC(CC)C(=O)N(C)c1c(C)nc2c(OCC3CCCCC3)cccn12	none (no result: Sm TGR block, Pf growth 96h, Pf growth 48h, NS1 inh)
O=C(CC1C(=O)NCCN1Cc1ccccc1C(F)(F)F)NC1CCCCCC1 (centres undefined)	Sm TGR block 25µM, Pf growth 96h inconclusive
Cc1ccc(Cn2nnc3c(=O)[nH]c(C4CCN(S(=O)(=O)c5ccc(S(=O)(=O)NC6CC6)cc5)CC4)nc32)cc1	Pf growth 96h 1.5µM, Pf growth 48h inconclusive, NS1 inh inconclusive
COc1cc(/C=C/C(=O)Nc2ccc(N3CCCCC3)c(S(=O)(=O)Nc3ccccc3Cl)c2)cc(OC)c1OC	Pf growth 96h 4.1µM, Pf growth 48h 13µM
Cc1cc2c(cc1C)-n1nnnc1C(N(C)Cc1ccccc1)C(=O)N2 (centres undefined)	none (no result: Sm TGR block, Pf growth 96h, Pf growth 48h, NS1 inh)
CS(=O)(=O)N1CCC(Oc2ccccc2C(=O)N2CCCCC2CO)CC1 (centres undefined)	Pf growth 96h inconclusive
COc1ccc(N(CC(=O)NC2CCCC2)C(=O)Cn2nnc(-c3ccc(C)cc3)n2)cc1OC	Pf growth 96h 10.4µM, Pf growth 48h inconclusive
CCc1ccc(NC(=O)c2nc(S(=O)(=O)Cc3ccccc3)ncc2Cl)cc1	Sm TGR block 6.3µM, Pf growth 96h inconclusive (no result: AMA1-RON2 inh)
Cc1ccc(OCCCC(=O)NCc2ccco2)c(C)c1	Pf growth 48h 4.1µM (no result: AMA1-RON2 inh)
O=C(Nc1cccc(Br)c1)c1ccc2c(c1)SC1=NS(=O)(=O)CCN12	Pf growth 96h 12µM, Pf growth 48h 12µM (no result: NS1 inh)
COC(=O)c1ccc(NC(=O)c2cccc(C)c2[N+](=O)[O-])cc1	none
O=C(NCCc1c[nH]c2ccccc12)OCCSS(=O)(=O)O	Pf growth 96h 12µM
COc1ccccc1OCc1nc(C#N)c(NCc2ccco2)o1	Sm TGR block 39.8µM, Pf growth 96h 11.7µM
COc1ccc(CCn2c(-c3ccccc3)nc3c(c(=O)c4ccccc4n3C)c2=O)cc1	Pf growth 96h inconclusive (no result: AMA1-RON2 inh)
CC(=O)c1cc2c(cc1NC(=O)CCn1cnnn1)OCO2	Sm TGR block 50µM, Pf growth 96h inconclusive
O=C(NNC1=NC2(CCCC2)Cc2ccccc21)c1cccnc1	Pf growth 48h inconclusive
COc1ccccc1-c1coc2c(CN3CCCCC3C)c(O)ccc2c1=O (centres undefined)	Pf growth 96h inconclusive, Pf growth 48h inconclusive
COc1cccc(-n2cc(C(=O)OCc3ccc(Cl)cc3)c3ccccc3c2=O)c1	none (no result: Pf growth 96h, Pf growth 48h, NS1 inh, AMA1-RON2 inh)
Cc1cccc(Nc2nnc(SCC(=O)c3c(N)n(C4CC4)c(=O)[nH]c3=O)s2)c1	Pf growth 96h 6.6µM (no result: NS1 inh)
COC(=O)C1=C(C)N(CC2CC2)C(=NCc2cc(OC)c(OC)c(OC)c2)N[C@H]1c1ccccc1	Pf growth 96h 12µM!
CCC1CCCCN1CC(=O)c1c(C)[nH]c2ccccc12 (centres undefined)	Sm TGR block 44.7µM
O=C(CCN1CCOCC1)c1ccc2c(c1)OCCO2	Sm TGR block 1.6µM
Cc1c(C(=O)NCc2cccs2)sc(=O)n1Cc1ccc(S(=O)(=O)N(C)C)cc1	none (no result: Sm TGR block, Pf growth 96h, Pf growth 48h, NS1 inh)
Cc1ccc(S(=O)(=O)Cn2nnnc2CN2CCCC3(CCCCC3)C2)cc1	Sm TGR block inconclusive, Pf growth 48h 13.1µM (no result: Pf growth 96h)
OCCNc1nc(Nc2ccccc2)nc2ccccc12	Pf growth 48h inconclusive
CCc1ccc(NC(=O)CN(c2ccc(Cl)cc2)S(=O)(=O)c2ccsc2C(=O)OC)cc1	none (no result: Pf growth 96h, Pf growth 48h, NS1 inh, AMA1-RON2 inh)
O=c1c2ccccc2nc(COc2ccccc2)n1/N=C/c1c[nH]c2ccccc12	none
CCN1CCC(NC(=O)Nc2cc(Cl)ccc2OC)CC1	none (no result: NS1 inh)
CCOC(=O)c1c(C)c(C(=O)Nc2cc(OC)ccc2OC)c(C)n1CC	Pf growth 48h inconclusive, AMA1-RON2 inh inconclusive
CN1CCC2(CCN3CCc4c(oc5ccccc45)C3C2)N(C)C1=O (centres undefined)	none (no result: Sm TGR block, Pf growth 96h, Pf growth 48h, AMA1-RON2 inh)
O=C(Nc1nnc(SCc2ccc(F)cc2)s1)C1CC(=O)N(Cc2ccccc2)C1 (centres undefined)	Pf growth 96h 7.4µM
Cc1[nH]c2ccccc2c1C(=O)COC(=O)c1cccc(S(=O)(=O)N2CCCCC2)c1	Pf growth 96h inconclusive, Pf growth 48h inconclusive
COc1ccccc1NC(=O)CC1Nc2ccccc2NC1=O (centres undefined)	Pf growth 48h 3.7µM (no result: Pf growth 96h)
COc1ccc(-c2nnc3sc(-c4ccccc4OC)nn23)cc1	none

Assay outcomes as filed in PubChem BioAssay.
